A selection: hits, their analogues and other compounds. The true share with any hit is near 1.1%.
NCOA1 inh: SRC1 coactivator transcriptional activity inhibitors, primary screen, cell-based, luminescence | Nuclear receptor coactivator 1 (Homo sapiens), Q15788 | HEK293 GAL4-SRC1 luciferase reporter | inhibition, % at 3.6 µM | 0.12% of 360,000 active | AID 588354, 2011;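 active = inhibition above the campaign mean plus 3 SD, with each screening campaign given its own cutoff, cut at about 60% in these data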;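 note: 0% = DMSO treated cells and 100% = gossypol at 36 µM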
NCOA2 inhibitor: inhibition of GAL4-SRC2 driven luciferase reporter, primary screen, SRC2 inhibitor project, cell-based, luminescence; Nuclear receptor coactivator 2 (Homo sapiens), Q15596; 0.17% of 370,000 active; inhibition, % at 9 µM; HEK293 GAL4-SRC2 luciferase reporter;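 active = inhibition above the mean inhibition of all tested compounds plus 3 SD, set per campaign, cut at about 52% in these data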;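 note: 0% = DMSO treated cells and 100% = cells given Gossypol at 36 µM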
LRH-1 inv ag: LRH-1 (NR5A2) inverse agonists, primary screen, cell-based, luminescence, HEK293T, StAR-luciferase reporter; Nuclear receptor subfamily 5 group A member 2 (Homo sapiens), O00482; LRH-1 transfected, 24 h; inhibition, % at 3.6 µM; 0.13% of 360,000 active; AID 602396, 2012;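 active = inhibition above the mean inhibition of all tested compounds plus 3 SD, cut at about 73% in these data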;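 note: 0% = DMSO wells and 100% = reporter-only cells lacking LRH-1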
NR2F2 inh: NR2F2 transcriptional activity inhibitors, primary screen, cell-based, luciferase reporter, HEK293T, luminescence; AID 686940, 2013; HEK293T NGFI-A luciferase reporter; 0.7% of 370,000 active; inhibition, % at 8.6 µM;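 active = inhibition above a per-plate cutoff, mean inhibition of test wells between control levels plus 3 SD, cut at about 38% in these data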;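 note: cells cotransfected with COUP-TFII expression vector driving the NGFI-A reporter; 0% = median of COUP-TF2 test wells and 100% = reporter-only cells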
GalR3 antag: GalR3 antagonists in HEK293 cells, primary screen, cell-based, fluorescence readout. Galanin receptor type 3 (Homo sapiens), O60755. HEK293 GalR3-CNG cAMP membrane potential fluorescence; galR3 body fused to GalR1 C-terminus. inhibition, % at 3 µM. 0.44% of 360,000 active;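 active = inhibition above the screen-wide average plus 3 SD, cut at about 13% in these data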;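 note: forskolin and galanin both at EC90 stimulate the cells; cAMP rise reported by CNG channel membrane potential dye signal; 0% = forskolin plus galanin with DMSO and 100% = forskolin alone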
NCOA3 inh: SRC3 coactivator transcriptional activity inhibitors, primary screen, cell-based, luminescence; Nuclear receptor coactivator 3 (Homo sapiens), Q9Y6Q9; HEK293 GAL4-SRC3 luciferase reporter; AID 588352, 2011; 0.17% of 360,000 active; inhibition, % at 3.6 µM;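 active = inhibition above a per-campaign cutoff, the mean of all compounds plus 3 SD, cut at about 60% in these data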;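 note: 0% = DMSO-treated cells and 100% = gossypol-treated cells at 36 µM; higher means less SRC3-driven luciferase light from the GAL4 reporter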
VP16 Luc counter: Gal4-VP16 luciferase reporter inhibitors, counter-screen for COUP-TFII antagonist project, cell-based, luminescence, HEK293; inhibition, % at 8.5 µM; 25% of 2,500 active; shares compounds with NR2F2 inh; in the data active = inhibition above about 13%
COUP-TFII conf: NR2F2 transcriptional activity inhibitors, confirmation, cell-based, luciferase reporter, HEK293, triplicate | shares compounds with NR2F2 inh | 45% of 2,500 active | AID 687008, 2013 | inhibition, % at 8.5 µM | HEK293 NGFI-A luciferase reporter, luminescence;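 active = mean inhibition over three repeats above a set limit taken from the earlier primary screen, cut at about 38% in these data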;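 note: 100% = cells given the luciferase reporter alone without the COUP-TF2 vector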
* = called active by the depositor; . = no result given.

SMILES	NCOA1 inh	NCOA2 inhibitor	LRH-1 inv ag	NR2F2 inh	GalR3 antag	NCOA3 inh	VP16 Luc counter	COUP-TFII conf
Cc1ccc(S(=O)(=O)c2cccc(S(=O)(=O)N3CCOCC3)c2)cc1S(=O)(=O)N1CCOCC1	-5.9	7.3	-2.0	-5.4	-0.5	3.8	.	.
COc1ccc(CN(C)C(=O)c2cccc(NC(=O)CC3SC(N4CCCCC4)=NC3=O)c2)c(OC)c1 (stereo unspecified)	12.7	27.0	18.6	58.2*	-6.8	45.4	0.3	43.8*
COc1ccc(C2C(C(=O)N3CCC(C)CC3)CC(=O)N2c2ccc(OC)cc2)cc1 (stereo unspecified)	.	14.9	.	-9.2	.	.	.	.
COCCNC(=O)C[C@H]1CC[C@H]2[C@@H](COc3ccc(NC(=O)Nc4cccc(F)c4)cc3C(=O)N2C)O1	.	-14.7	.	-4.6	.	.	.	.
Cc1ccc(CN2CCCC2(C)C(=O)NC(C)C)cc1 (stereo unspecified)	12.2	17.2	2.2	-14.0	1.9	5.5	.	.
Cc1cc(C)c(S(=O)(=O)c2ccc(Cl)cc2)c(Cl)n1	8.0	-6.0	-10.1	-14.3	-2.6	22.7	.	.
O=C(Nc1cccc(C(F)(F)F)c1)c1ccc2sc([C@H]3C[C@H](O)[C@@H](CO)O3)nc2c1	14.8	-6.6	12.3	57.9*	-3.8	12.9	3.4	23.8
Cc1ccc(-c2cc3cccc[n+]3cc2-c2ccc(C)cc2)cc1	50.7	1.4	84.4*	65.9*	-4.2	55.4	7.8	53.9*
CC(=O)c1ccc(OCC(=O)Nc2cccc(S(=O)(=O)N3CCCC3)c2)cc1	3.6	20.5	9.6	42.8*	-7.5	29.6	-8.5	12.7
CCOC(=O)C1(Cc2ccc(Cl)cc2)CCN(C(=O)c2sc(C)nc2C)CC1	1.2	24.2	-3.2	42.2*	-1.0	19.6	9.9	25.7
Cc1ccc(OCCN2CCN(C(=O)CCC(=O)Nc3nnc(C)s3)CC2)cc1	-0.2	8.3	-0.2	-4.0	-4.8	-1.3	.	.
Cc1nc2c(-c3ccc(F)cc3)cnn2c(N)c1-c1ccccc1	70.3*	69.9*	62.6	82.0*	-9.7	70.8*	32.2*	81.7*
Cc1ccc2nc(NC(=O)C3CCN(S(=O)(=O)c4cccs4)CC3)sc2c1	12.2	1.0	33.2	56.8*	-6.1	24.2	-2.6	31.7
CCc1ccc(-c2nc(CN3CCCC(C(=O)NCCc4ccc(OC)c(OC)c4)C3)c(C)o2)cc1 (stereo unspecified)	-30.6	28.0	-4.9	49.3*	-8.7	-10.2	2.7	13.6
C[C@H]1COc2cc(Br)ccc2S(=O)(=O)N1Cc1cn(Cc2ccc(C(F)(F)F)cc2)nn1	.	20.7	.	-0.5	.	.	.	.
COc1ccc(C(C)=O)cc1CSc1nnc(C)s1	-11.6	-21.0	13.4	-9.1	-7.1	-0.7	.	.
O=C(Nc1ccc(Oc2ccccc2)cc1)c1csc([C@@H]2O[C@H](CO)[C@@H](O)[C@H]2O)n1	32.6	27.8	37.4	65.8*	4.5	-14.5	7.1	50.8*
CN(CCO)c1cccc2c1S(=O)(=O)N(Cc1cn(Cc3ccccc3C(F)(F)F)nn1)Cc1ccccc1O2	.	8.1	.	19.4	.	.	.	.
Cc1nn(C)c2ncc(C(=O)c3ccccc3O)cc12	-8.1	8.4	3.5	1.3	-5.5	-3.2	.	.
Cc1cccc(N2CCN(C(=O)C3CCC(CNS(=O)(=O)c4cccs4)CC3)CC2)c1C (stereo unspecified)	-4.3	-3.1	2.3	51.1*	-7.5	3.6	6.2	32.0
O=C(CSc1nc2ccccc2c(=O)n1-c1ccc(Cl)cc1)NNC(=S)Nc1ccccc1	.	-24.6	.	-0.4	.	.	.	.
c1ccc(CCNc2ncnc3sccc23)nc1	-1.6	-20.8	-43.5	9.8	-2.2	-25.2	.	.
CN(Cc1ccc(Cl)cc1Cl)C(=O)c1cccc(S(=O)(=O)N2CCN(c3ccccc3)CC2)c1	3.8	28.2	4.4	17.1	-3.9	-7.1	.	.
COc1ccc(C(C)=O)cc1CSc1nnc(Nc2ccc(C)cc2)s1	11.4	17.1	-18.1	42.1*	2.4	18.6	10.1	21.5
CC1(Cc2cccc(F)c2)C(=O)Nc2ccc(-c3cccnc3)cc21 (stereo unspecified)	60.8	51.9	16.8	48.0*	-5.9	55.0	8.5	18.4
SMILES	NCOA1 inh	NCOA2 inhibitor	LRH-1 inv ag	NR2F2 inh	GalR3 antag	NCOA3 inh	VP16 Luc counter	COUP-TFII conf
O=C(Nc1ccc(Cl)c(Cl)c1)c1cccc(S(=O)(=O)NCc2cccnc2)c1	24.9	15.6	29.5	52.7*	4.8	22.8	-0.3	29.8
Cc1cc(C)c(C(=O)/C=C/c2ccc3c(c2)OCO3)c(=O)[nH]1	7.2	1.9	-6.9	0.2	-2.9	2.4	.	.
N=c1c2c(n(Cc3ccc([N+](=O)[O-])cc3)c3c1CCC3)CCCC2	9.6	0.0	17.9	18.8	-2.7	17.8	.	.
Cc1cc(/C=C2\SC(=S)N(C)C2=O)c(C)n1-c1ccc(O)cc1	80.2*	72.6*	72.1	83.6*	10.7	80.6*	68.2*	98.5*
Cc1onc(-c2ccccc2Cl)c1C(=O)Nc1ccccc1	-2.0	19.8	9.7	8.8	0.3	-6.8	.	.
CC[n+]1c(/C=C2\Sc3ccccc3N2C)ccc2cccc(C)c21	29.4	-55.8	83.6*	79.5*	8.9	55.1	13.5*	78.1*
CCn1cc(C(=O)NCc2cccc(F)c2)c(=O)c2cc(F)c(N3CCN(C(=O)c4ccco4)CC3)cc21	-11.0	4.1	26.1	38.3*	-1.2	5.8	-1.7	6.9
COCCOC(=O)c1[nH]c2c(c1C)C(=O)CC(c1cc(OC)ccc1OC)C2 (stereo unspecified)	5.9	-25.5	1.0	-21.6	-2.6	5.4	.	.
Cc1ccc2nc(-c3cc(-c4ccccc4)no3)cn2c1	-54.3	-32.4	-134.0	-22.5	-3.4	-10.0	.	.
COC(=O)[C@]1(CNC(=O)c2cc(F)ccc2F)CC(=O)N(C)[C@@H]1c1ccccc1	.	26.8	.	2.0	.	.	.	.
COc1ccc2sc3cccc(NCCN(C)C)c3c(=O)c2c1	5.8	-39.1	-12.9	-4.8	-9.8	23.3	.	.
CN(C)S(=O)(=O)Oc1ccc(C(=O)Nc2cccc(C(F)(F)F)c2)cc1	11.4	-0.9	1.2	54.1*	-2.9	8.7	-19.8	16.1
